TLR9-MyD88 inh: blocks human TLR9 binding to MyD88 | Q9NR96+Q99836 | CHO BLA complementation TLR9-MyD88, CCF4 FRET ratio | inhibition, % at 4.98 µM | 340,000 compounds, 0.21% hits;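 active = inhibition above the mean over all tested compounds plus 3 SD, cut at about 21% in these data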;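 note: 0% = DMSO only wells and 100% = clavulanate BLA inhibitor control wells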
NPR2 activator: GC-B (human) receptor activation; HEK293-GC-B cells, CNP EC30, cGMP TR-FRET; 0% at EC30 CNP, 100% saturating CNP; activation, % at 10 µM; 370,000 compounds, 0.11% hits; AID 1920062;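 active = activation at 10 µM reaching about 35% in either raw or pattern-adjusted values, limit read from the data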
Target sequence (P20594 whole entry, looked up): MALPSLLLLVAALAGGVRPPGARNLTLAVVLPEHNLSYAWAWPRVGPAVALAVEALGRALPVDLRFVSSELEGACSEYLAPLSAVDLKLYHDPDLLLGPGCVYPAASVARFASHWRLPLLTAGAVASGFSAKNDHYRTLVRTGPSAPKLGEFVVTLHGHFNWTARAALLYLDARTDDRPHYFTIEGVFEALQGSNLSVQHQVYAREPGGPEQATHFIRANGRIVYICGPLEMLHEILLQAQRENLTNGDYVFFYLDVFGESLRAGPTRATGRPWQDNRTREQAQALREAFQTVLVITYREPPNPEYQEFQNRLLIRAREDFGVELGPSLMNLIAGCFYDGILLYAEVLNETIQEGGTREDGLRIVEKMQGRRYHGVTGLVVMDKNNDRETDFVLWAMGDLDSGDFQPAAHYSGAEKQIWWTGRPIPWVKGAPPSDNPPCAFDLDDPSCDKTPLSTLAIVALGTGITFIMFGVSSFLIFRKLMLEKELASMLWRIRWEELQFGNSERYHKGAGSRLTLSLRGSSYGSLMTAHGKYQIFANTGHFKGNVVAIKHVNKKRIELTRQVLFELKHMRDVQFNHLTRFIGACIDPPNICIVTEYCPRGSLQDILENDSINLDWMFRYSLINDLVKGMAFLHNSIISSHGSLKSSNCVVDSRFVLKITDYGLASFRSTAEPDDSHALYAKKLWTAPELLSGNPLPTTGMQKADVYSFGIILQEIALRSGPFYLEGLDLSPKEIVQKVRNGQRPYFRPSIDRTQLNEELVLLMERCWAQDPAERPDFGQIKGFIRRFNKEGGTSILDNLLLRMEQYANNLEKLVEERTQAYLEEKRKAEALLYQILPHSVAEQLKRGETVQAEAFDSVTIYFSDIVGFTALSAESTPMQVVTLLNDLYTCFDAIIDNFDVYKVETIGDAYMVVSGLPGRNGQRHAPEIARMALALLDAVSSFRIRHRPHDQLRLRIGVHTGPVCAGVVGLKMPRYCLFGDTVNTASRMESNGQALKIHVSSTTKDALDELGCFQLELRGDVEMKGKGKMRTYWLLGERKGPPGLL
GC-A act: GC-A (human) enzyme activation; AID 1671463; HEK293 GC-A cells, cGMP TR-FRET, EC30 ANP; 0% at EC30 ANP, 100% saturating ANP; P16066; 370,000 compounds, 0.14% hits; activation, % at 10 µM; in the data active = activation above about 40%
Neddyl block: cullin neddylation inhibition | P61081+Q13564 | TR-FRET cullin neddylation, biochemical | inhibition, % at 25 µM | 360,000 compounds, 0.58% hits | AID 651699; in the data active = inhibition above about 36%
TLR4-MyD88 BLA: inhibitors of human TLR4-MyD88 binding. inhibition, % at 8.4 µM. 200,000 compounds, 0.18% hits. AID 861. HeLa CL3-4 TLR4/MyD88 BLA complementation, FRET ratio; in the data active = inhibition above about 25%;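 note: 0% = vehicle and 100% = reference inhibitor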
NOD2-RIPK2 inh: blocks binding of human NOD2 to RIPK2; O43353; CHO BLA complementation NOD2-RIPK2, CCF4 ratio; inhibition, % at 4.98 µM; 360,000 compounds, 0.38% hits; in the data active = inhibition above about 21%;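 note: 0% = vehicle only and 100% = reference blocker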
Neddyl inh conf: cullin neddylation inhibition, confirmation; shares compounds with Neddyl block; TR-FRET cullin neddylation biochemical assay; calls only at 25 µM; 1,800 compounds, 13% hits; AID 652217; in the data active = inhibition above about 40%;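 note: neddylation substrate is the cullin 1 ring ligase complex with SKP2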
The depositor's hits bear a star; i = inactive; · = no result given; + = active, no number. Shown are actives, neighbours in structure and some others; about 1.2% of the full set was active somewhere.

SMILES	TLR9-MyD88 inh	NPR2 activator	GC-A act	Neddyl block	TLR4-MyD88 BLA	NOD2-RIPK2 inh	Neddyl inh conf
Cc1ccc(N(C(=O)c2snc(C(N)=O)c2N)C(C(=O)NCC2CCCO2)c2ccc3ncccc3c2)cc1 (configuration not stated)	-1	-7	-14	43*	·	-1	i
COCCN1C=C(C(=O)OC)C(c2ccc3c(c2)OCO3)C(C(=O)OC)=C1	-6	-5	-4	50*	2	0	+
C=C(c1ccc2nc(NC(=O)OC)[nH]c2c1)c1cccs1	3	-2	1	-2	·	5	·
COCCN1C=C(C(=O)OC)C(c2cc3c(cc2Br)OCO3)C(C(=O)OC)=C1	·	·	·	·	1	·	·
Cn1cc(-c2ccc(Cl)cc2)cc(C#N)c1=O	-1	0	7	46*	4	8	i
CCCOc1ccc(-c2cc(C(F)(F)F)c(C#N)c(SCC(=O)O)n2)cc1	-2	-2	0	40*	-2	-13	i
CN(C)c1cccc(C(=O)NC2CCCc3ccccc32)c1 (configuration not stated)	-6	-5	2	48*	·	0	i
COc1ccc(C(C#N)=C2C=CC(=NO)C=C2)cc1	11	-13	-7	-14	·	9	·
O=C1CCNc2cc3ccccc3cc21	2	·	·	·	3	-1	·
C/C(=N\NC(=O)c1c(Cl)cnn1C)c1ccc(NC(=O)c2ccc(Br)o2)cc1	-1	-6	3	41*	·	-12	i
COC(=O)C1CN(C2CCCC2)CCS(=O)(=O)N1Cc1ccc(Cl)cc1 (configuration not stated)	·	0	0	·	·	·	·
CCC/C(=C1/c2ccccc2C(=O)N1c1ccccc1)c1ccc2[nH]ccc2c1	-1	-16	-7	44*	·	-1	i
NC(=O)c1nsc(C(=O)N(c2ccc(F)cc2)C(C(=O)NCC2CCCO2)c2ccc3ncccc3c2)c1N (configuration not stated)	-6	-14	-52	·	·	-1	·
Cc1ccc(-c2ccc(CCC(=O)O)n2CC2CCCO2)cc1 (configuration not stated)	-3	4	1	·	-3	-6	·
O=C(O)c1ccc(C=C(c2nc3ccccc3s2)c2nc3ccccc3s2)cc1	1	1	-3	-12	3	7	·
CCOC(=O)CNC(=O)c1sc(NC(=O)c2ccccc2F)nc1C	-10	0	-1	44*	0	3	+
N=c1c(S(=O)(=O)c2ccc(Br)cc2)cc2c(=O)n3ccccc3nc2n1Cc1ccccc1	3	0	2	34	·	-6	·
Cc1cc(N2CCOCC2)n2cc(-c3ccc(F)cc3)nc2n1	-2	1	1	46*	-14	2	i
O=C(NN=Cc1ccccc1C(F)(F)F)c1cc(-c2ccc(Cl)cc2)n[nH]1	·	9	2	·	·	·	·
C(=C\c1nnc(-c2cccs2)o1)/c1ccccc1	0	-5	-18	48*	7	1	i
O=C(NC1CCCCC1)C(c1ccc(C(F)(F)F)cc1)n1c(=O)c(-c2ccccc2)nc2ccccc21 (configuration not stated)	·	-1	0	41*	·	-2	i
Nc1nc2ccccc2nc1N	-14	2	2	43*	-3	5	+
COCCn1nnnc1C(c1cc2cc(OC)c(OC)cc2[nH]c1=O)N1CCN(c2ccc(O)cc2)CC1 (configuration not stated)	1	7	3	42*	-13	1	i
O=C(NC1CCCCN(Cc2cccc(C(F)(F)F)c2)C1=O)c1ccc(-c2ccccc2)cc1 (configuration not stated)	·	0	-2	·	·	·	·
Cc1cccc(-c2n[nH]c(=S)n2/N=C/C=C/c2ccco2)c1	2	-10	-11	60*	·	-3	i
SMILES	TLR9-MyD88 inh	NPR2 activator	GC-A act	Neddyl block	TLR4-MyD88 BLA	NOD2-RIPK2 inh	Neddyl inh conf
CCOC(=O)C1=C(C)NC(C)=C(C(=O)OCC)C1C(=O)OCC(=O)NCCc1ccc(S(N)(=O)=O)cc1	0	-15	-6	42*	·	4	i
Cc1ccc(C(O)c2ncc(-c3ccc(Cl)cc3)[nH]2)cc1 (configuration not stated)	·	3	-2	-33	·	8	·
CCCSc1cc(NCCOC(=O)CCC)c([N+](=O)[O-])c2nonc12	-4	3	7	-18	7	-5	·
C=c1[nH]cc(C(C)c2c(C)n(C)c3ccccc23)/c1=C/C (configuration not stated)	·	-5	-2	·	·	·	·
COc1cc2c(cc1OC)C1=C(C#N)COCN1CC2	-2	2	-1	41*	1	7	i
Cc1c(OC(C)C(=O)NCc2ccccn2)ccc2c3c(c(=O)oc12)CCC3 (configuration not stated)	-8	-1	1	54*	·	-13	+
C[C@H](O)[C@@H]1CN2CCc3c([nH]c4c(-c5ccc6c(c5)OCO6)cccc34)[C@@H]2C[C@@H]1N(C)C(=O)c1ccccc1F	·	-12	-6	·	·	·	·
COc1ccc(CN2CCC(CNC(=O)NC(C)C)CC2)cc1	·	-2	3	·	·	·	·
Cc1c(C)n(CCCN(C)C)c2ncnc(Nc3ccccc3)c12	-9	-13	-66	42*	·	-8	i
CCCOc1cccc(C2C(C(=O)c3cc4ccccc4o3)=C(O)C(=O)N2c2cc(C)on2)c1 (configuration not stated)	-2	-8	7	44*	·	-13	i
CCC[C@H]1[C@@H](OC(=O)NC2CCCCC2)CC[C@@]23CCCN2C(=O)CCC[C@@H]13	·	-18	-17	·	·	·	·
Cc1c(Nc2cc(N3CCOCC3)c3nonc3c2[N+](=O)[O-])c(=O)n(-c2ccccc2)n1C	·	·	·	·	-4	·	·
S=c1[nH]nc(-c2ccccc2)n1CC1CCCO1 (configuration not stated)	-3	3	0	10	5	8	·
O=C(Nc1nc(-c2cccs2)cs1)c1cc2ccccc2oc1=O	·	·	·	·	-10	·	·
COc1ccccc1N/N=C/c1c(CO)cnc(C)c1O	-5	-7	-6	5	-1	-13	·
COc1ccc(NC(=O)[C@@H]2O[C@H](CO)[C@H](O)[C@H](O)[C@H]2O)cc1F	·	5	-1	-12	·	-6	·
Cc1cc(C(=O)O[C@H]2CCC[C@@]3(C(=O)N(Cc4ccccc4)c4ccccc43)[C@H]2NC(=O)CCc2ccccc2)no1	·	2	-5	·	·	·	·

High-throughput results: PubChem, several laboratories
